Reference: the supplement of paper PMC6953052
± gives the standard deviation of the averaged measurements. In all, about 1,700 compounds were measured (“fraction of GFP-LC3-positive cells (≥5 vesicles/cell)”: median about 0.43, highest 2% from about 0.81 on). Shown is part of a subset that was picked to be rich in the highest values.

Each compound was assayed on CbCln3 Δex7/8/Δex7/8 GFP-LC3 cerebellar neuronal cells (assay: fraction of GFP-LC3-positive cells (≥5 vesicles/cell); higher = more autophagosome accumulation).
Method in brief: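 Wild-type or mutant CbCln3 cerebellar cells stably expressing GFP-LC3 (2 × 10^3/well, 384-well) received ~50 nL compound in DMSO by pin transfer, in duplicate, for 24 h at 33 °C. Hoechst 33342 and LysoTracker Red were added for the final 30 min before 3.2% PFA fixation and 10× imaging of three fields per well. CellProfiler counted GFP-LC3 vesicles per cell. The value is the fraction of cells with 5 or more vesicles, averaged over duplicates, with out-of-focus images excluded.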

| Compound | fraction of GFP-LC3-positive cells |
| --- | --- |
| CCCCCCCCCCCCCCC[C@@H](O)[C@H](CO)NC(=O)CCCCCCC [C8 Dihydroceramide] | 0.428 |
| CCCCCCCCCCCCCCC[C@@H](O)[C@H](CO)NC(=O)CCCCCCC | 0.494 |
| CN(CCc1ccc(Cl)c(Cl)c1)CC(O)COc1ccc(NS(C)(=O)=O)cc1 (centres undefined) | 0.503 |
| CC(=N)NCc1cccc(CN)c1 | 0.371 |
| Cc1c(N(C)CS(=O)(=O)[O-])c(=O)n(-c2ccccc2)n1C.[Na+] [Dipyrone] | 0.447 |
| O=c1c(O)c(-c2ccc(O)cc2)oc2cc(O)cc(O)c12 [Kaempferol] | 0.294 |
| O=C1C=CC(=O)c2c1ccc1c2ccc2ccccc21 [Chrysene-1,4-quinone] | 0.883 |
| O=C1CCc2c(ccc3ccccc23)O1 [Splitomycin] | 0.354 |
| N=C(N)NS(=O)(=O)c1ccc(N)cc1 [Sulfaguanidine] | 0.43 |
| CN(C)CC/C=C1\c2ccccc2COc2ccccc21.Cl [Doxepin hydrochloride] | 0.567 |
| CCCc1c(OCCCCc2nnn[nH]2)ccc(C(C)=O)c1O | 0.398 ± 0.011 |
| Cc1c(N)c(=O)n(-c2ccccc2)n1C [Ampyrone] | 0.49 |
| CO[C@@H]1[C@H](N(C)C(=O)c2ccccc2)C[C@H]2O[C@]1(C)n1c3ccccc3c3c4c(c5c6ccccc6n2c5c31)C(=O)NC4 | 0.636 |
| O=P(O)(O)C(O)c1ccc2ccccc2c1 (centres undefined) | 0.425 |
| CN(C)CC/C=C1\c2ccccc2CSc2ccccc21.Cl [Dosulepin hydrochloride] | 0.637 |
| CN(C)CCn1nnnc1SCC1=C(C(=O)O)N2C(=O)[C@@H](NC(=O)Cc3csc(N)n3)[C@H]2SC1.Cl [Cefotiam hydrochloride] | 0.488 |
| CCCCC/C=C\C[C@@H](O)/C=C/C=C/C=C/[C@@H](O)CCCC(=O)O [5(S),12(R)-DiHETE all trans] | 0.354 |
| Nc1cc(N2CCCCC2)nc(N)[n+]1OS(=O)(=O)[O-] | 0.38 |
| CCCC(=O)Nc1ccc(OCC(O)CNC(C)C)c(C(C)=O)c1.Cl (centres undefined) [Acebutolol hydrochloride] | 0.518 |
| CN(C(=O)CN(CCO)CC(=O)N(C)C(C)(C)Cc1ccccc1)C(C)(C)Cc1ccccc1 [Oxethazaine] | 0.384 |
| CCCCC[C@H](O)/C=C/[C@H]1[C@H](O)CC(=O)[C@@H]1CCCCCCC(=O)O [Prostaglandin E1] | 0.349 |
| CCCCC[C@H](O)/C=C/[C@H]1[C@H](O)CC(=O)[C@@H]1CCCCCCC(=O)O | 0.346 |
| O=c1[nH]c2cc(C(F)(F)F)ccc2n1-c1cc(C(F)(F)F)ccc1O | 0.292 |
| C[n+]1ccccc1/C=N/O.[Cl-] [Pralidoxime chloride] | 0.428 |
